Source: PubChem BioAssay
Calls of active or inactive are those of the source.

Columns and labels:
[1] = binders of probe aFSTL3 on microarray, primary screen, stem cell growth factor project, biochemical, small-molecule microarray, fluorescence 635/667 (AID 1064); details: higher = more signal;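 note: measures binding of the biotinylated anti-FSTL3 antibody to printed compounds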
[2] = binders from COS7 lysate, DM2A8 probe, primary screen, torsin A project, cell lysate, small-molecule microarray, fluorescence 635/667 (AID 1065); details: higher = more signal, COS7 lysate expressing mutant human TOR1A
[3] = binders of probe aFGF2 on microarray, primary screen, stem cell growth factor project, biochemical, small-molecule microarray, fluorescence 635/667 (AID 1067); details: higher = more signal;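 note: measures binding of biotinylated aFGF2 protein to printed compounds on slides; z-score merges feature fluorescence and signal-to-noise across triplicate slides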
[4] = binders of probe aFGF10 on microarray, primary screen, stem cell growth factor project, biochemical, small-molecule microarray, fluorescence 635/667 (AID 1071); details: higher = more signal;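 note: score merges 667 nm spot intensity and signal to noise from triplicate slides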
[5] = molecular target: Neurogenic locus notch homolog protein 2 (Homo sapiens) (UniProt Q04721); assay: Notch2 binders on small-molecule microarrays, primary screen, biochemical, small-molecule microarray, 635 nm fluorescence, stem cell growth factors (AID 1073); details: Notch2 binding, higher = more signal
[6] = molecular target: Pro-neuregulin-1, membrane-bound isoform (Homo sapiens) (UniProt Q02297); assay: NRG1 binders on small-molecule microarrays, primary screen, psychiatric disease protein project, biochemical, small-molecule microarray, fluorescence 635/667 (AID 1075); details: NRG1 binding, 635 nm fluorescence, higher = more signal;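 note: score combines 667 nm spot fluorescence with signal to noise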
Pro-neuregulin-1, membrane-bound isoform (Homo sapiens), sequence (Q02297 whole entry, looked up, the tested form may be a part, canonical isoform): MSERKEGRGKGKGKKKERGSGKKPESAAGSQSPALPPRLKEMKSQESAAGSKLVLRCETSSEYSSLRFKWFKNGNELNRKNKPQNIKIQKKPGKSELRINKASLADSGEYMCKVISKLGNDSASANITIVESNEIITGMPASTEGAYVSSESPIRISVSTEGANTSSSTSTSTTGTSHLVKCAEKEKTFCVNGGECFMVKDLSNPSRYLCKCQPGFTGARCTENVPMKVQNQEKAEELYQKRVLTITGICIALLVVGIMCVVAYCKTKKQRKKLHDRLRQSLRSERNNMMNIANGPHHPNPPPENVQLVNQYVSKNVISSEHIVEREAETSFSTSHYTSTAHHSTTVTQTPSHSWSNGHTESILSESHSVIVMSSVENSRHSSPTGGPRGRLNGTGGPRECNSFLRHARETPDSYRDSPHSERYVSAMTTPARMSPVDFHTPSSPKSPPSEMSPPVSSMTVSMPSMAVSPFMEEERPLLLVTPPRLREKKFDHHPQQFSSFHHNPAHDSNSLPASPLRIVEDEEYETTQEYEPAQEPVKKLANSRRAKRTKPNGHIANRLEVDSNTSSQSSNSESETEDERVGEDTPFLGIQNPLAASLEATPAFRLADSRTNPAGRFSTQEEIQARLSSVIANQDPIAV

[7] = test system: Neuregulin-1 EGF-like domain; assay: binders of neuregulin-1 EGF-like domain, primary screen, biochemical, small-molecule microarray, 635 nm fluorescence (AID 1081); details: small-molecule microarray binding, higher = more signal;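 note: binding of the protein to compounds printed on small-molecule microarray slides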
[8] = FRG1 promoter luciferase signal modulators, primary screen, FRG1 inhibition for FSHD, cell-based, C2C12 myotubes, firefly/Renilla luciferase, luminescence (AID 1084); details: higher = more signal, called active from +8 up or from −8 down
[9] = binders of probe aFST on microarray, primary screen, stem cell growth factor project, biochemical, small-molecule microarray, fluorescence 635/667 (AID 1086); details: higher = more signal;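 note: score merges 667 nm fluorescence with signal-to-noise of each printed compound spot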
[10] = binders of probe aHhip on microarray, primary screen, stem cell growth factor project, biochemical, small-molecule microarray, fluorescence 635/667 (AID 1087); details: higher = more signal;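 note: score merges spot fluorescence at 667nm with spot signal to noise ratio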
[11] = test system: PRMT1 (protein arginine N-methyltransferase 1); assay: PRMT1 binders on small-molecule microarrays, primary screen, biochemical, small-molecule microarray, 635 nm fluorescence (AID 1088); details: small-molecule microarray binding, higher = more signal;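 note: binding of Prmt1 protein to compounds spotted on small-molecule microarray slides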
[12] = yeast growth modulation, basal conditions, primary screen, YJM789 clinical isolate, OD600, 24 h (AID 1089);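 note: growth of clinical yeast isolate S. cerevisiae YJM 789 seeded 1000 cells per well; test concentration not given here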; details: S. cerevisiae YJM789 growth, higher = more signal, called active from +8 up or from −8 down
[13] = fission yeast growth modulation, primary screen, strain 972, OD600, 24 h, no modulator (AID 1090);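 note: basal condition with compound alone and no growth modifier present; test concentration not given here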; details: S. pombe 972 growth, higher = more signal, called active from +8 up or from −8 down
[14] = S. cerevisiae growth modulation with rapamycin, primary screen, strain BY4716, OD600, 96 h (AID 1091); details: higher = more signal, called active from +8 up or from −8 down; note: test concentration not given here
[15] = molecular target: Torsin-1A-interacting protein 2 (Homo sapiens) (UniProt Q8NFQ8); assay: LULL1 binders on small-molecule microarray, primary screen, cell lysate, human LULL1 lysate, 635/667 nm fluorescence (AID 1092); details: hLULL1 lysate binding, 635 nm fluorescence, higher = more signal;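 note: probe is lysate of COS7 cells overexpressing human LULL1; score merges per-feature 667 nm fluorescence with signal-to-noise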
Torsin-1A-interacting protein 2 (Homo sapiens), sequence (Q8NFQ8 whole entry, looked up): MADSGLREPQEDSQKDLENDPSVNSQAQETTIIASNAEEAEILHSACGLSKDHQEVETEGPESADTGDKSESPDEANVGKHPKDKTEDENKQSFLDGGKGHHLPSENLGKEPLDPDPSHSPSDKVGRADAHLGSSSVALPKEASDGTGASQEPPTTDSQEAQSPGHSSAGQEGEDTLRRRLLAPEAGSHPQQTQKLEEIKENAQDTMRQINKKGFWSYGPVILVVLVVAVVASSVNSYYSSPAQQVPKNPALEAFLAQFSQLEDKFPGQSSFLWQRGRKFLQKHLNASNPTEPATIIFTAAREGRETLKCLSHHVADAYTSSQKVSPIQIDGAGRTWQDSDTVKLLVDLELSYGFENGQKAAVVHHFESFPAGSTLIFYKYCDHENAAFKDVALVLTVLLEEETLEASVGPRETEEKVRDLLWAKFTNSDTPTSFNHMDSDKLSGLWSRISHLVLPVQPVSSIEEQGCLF

[16] = E. coli growth modulation, two-sided OD650, primary screen, E. coli filamentation project, strain DRC41, 24 h (AID 1093); details: OD650, 24 h, higher = more signal, called active from +8 up or from −8 down;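 note: MC1000 strain lacking acrAB efflux and sulA so SOS filamentation is blocked; test concentration not given here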
[17] = small-molecule microarray binders of probe aLefty2, primary screen, biochemical, biotinylated probe, 635/667 nm fluorescence (AID 1094); details: higher = more signal;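 note: score merges spot fluorescence near 667 nm with spot signal-to-noise ratio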
[18] = test system: Noggin (protein binding on small-molecule microarray); assay: Noggin binders on small-molecule microarray, primary screen, biochemical, 635/667 nm fluorescence (AID 1095); details: 635 nm fluorescence, higher = more signal;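 note: score merges 667 nm feature fluorescence with signal to noise over triplicate slides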
[19] = molecular target: Neurogenic locus notch homolog protein 3 (Homo sapiens) (UniProt Q9UM47); assay: NOTCH3 binders on small-molecule microarray, primary screen, biochemical, 635/667 nm fluorescence (AID 1096); details: NOTCH3 binding, 635 nm fluorescence, higher = more signal
Neurogenic locus notch homolog protein 3 (Homo sapiens), sequence (Q9UM47 whole entry, looked up): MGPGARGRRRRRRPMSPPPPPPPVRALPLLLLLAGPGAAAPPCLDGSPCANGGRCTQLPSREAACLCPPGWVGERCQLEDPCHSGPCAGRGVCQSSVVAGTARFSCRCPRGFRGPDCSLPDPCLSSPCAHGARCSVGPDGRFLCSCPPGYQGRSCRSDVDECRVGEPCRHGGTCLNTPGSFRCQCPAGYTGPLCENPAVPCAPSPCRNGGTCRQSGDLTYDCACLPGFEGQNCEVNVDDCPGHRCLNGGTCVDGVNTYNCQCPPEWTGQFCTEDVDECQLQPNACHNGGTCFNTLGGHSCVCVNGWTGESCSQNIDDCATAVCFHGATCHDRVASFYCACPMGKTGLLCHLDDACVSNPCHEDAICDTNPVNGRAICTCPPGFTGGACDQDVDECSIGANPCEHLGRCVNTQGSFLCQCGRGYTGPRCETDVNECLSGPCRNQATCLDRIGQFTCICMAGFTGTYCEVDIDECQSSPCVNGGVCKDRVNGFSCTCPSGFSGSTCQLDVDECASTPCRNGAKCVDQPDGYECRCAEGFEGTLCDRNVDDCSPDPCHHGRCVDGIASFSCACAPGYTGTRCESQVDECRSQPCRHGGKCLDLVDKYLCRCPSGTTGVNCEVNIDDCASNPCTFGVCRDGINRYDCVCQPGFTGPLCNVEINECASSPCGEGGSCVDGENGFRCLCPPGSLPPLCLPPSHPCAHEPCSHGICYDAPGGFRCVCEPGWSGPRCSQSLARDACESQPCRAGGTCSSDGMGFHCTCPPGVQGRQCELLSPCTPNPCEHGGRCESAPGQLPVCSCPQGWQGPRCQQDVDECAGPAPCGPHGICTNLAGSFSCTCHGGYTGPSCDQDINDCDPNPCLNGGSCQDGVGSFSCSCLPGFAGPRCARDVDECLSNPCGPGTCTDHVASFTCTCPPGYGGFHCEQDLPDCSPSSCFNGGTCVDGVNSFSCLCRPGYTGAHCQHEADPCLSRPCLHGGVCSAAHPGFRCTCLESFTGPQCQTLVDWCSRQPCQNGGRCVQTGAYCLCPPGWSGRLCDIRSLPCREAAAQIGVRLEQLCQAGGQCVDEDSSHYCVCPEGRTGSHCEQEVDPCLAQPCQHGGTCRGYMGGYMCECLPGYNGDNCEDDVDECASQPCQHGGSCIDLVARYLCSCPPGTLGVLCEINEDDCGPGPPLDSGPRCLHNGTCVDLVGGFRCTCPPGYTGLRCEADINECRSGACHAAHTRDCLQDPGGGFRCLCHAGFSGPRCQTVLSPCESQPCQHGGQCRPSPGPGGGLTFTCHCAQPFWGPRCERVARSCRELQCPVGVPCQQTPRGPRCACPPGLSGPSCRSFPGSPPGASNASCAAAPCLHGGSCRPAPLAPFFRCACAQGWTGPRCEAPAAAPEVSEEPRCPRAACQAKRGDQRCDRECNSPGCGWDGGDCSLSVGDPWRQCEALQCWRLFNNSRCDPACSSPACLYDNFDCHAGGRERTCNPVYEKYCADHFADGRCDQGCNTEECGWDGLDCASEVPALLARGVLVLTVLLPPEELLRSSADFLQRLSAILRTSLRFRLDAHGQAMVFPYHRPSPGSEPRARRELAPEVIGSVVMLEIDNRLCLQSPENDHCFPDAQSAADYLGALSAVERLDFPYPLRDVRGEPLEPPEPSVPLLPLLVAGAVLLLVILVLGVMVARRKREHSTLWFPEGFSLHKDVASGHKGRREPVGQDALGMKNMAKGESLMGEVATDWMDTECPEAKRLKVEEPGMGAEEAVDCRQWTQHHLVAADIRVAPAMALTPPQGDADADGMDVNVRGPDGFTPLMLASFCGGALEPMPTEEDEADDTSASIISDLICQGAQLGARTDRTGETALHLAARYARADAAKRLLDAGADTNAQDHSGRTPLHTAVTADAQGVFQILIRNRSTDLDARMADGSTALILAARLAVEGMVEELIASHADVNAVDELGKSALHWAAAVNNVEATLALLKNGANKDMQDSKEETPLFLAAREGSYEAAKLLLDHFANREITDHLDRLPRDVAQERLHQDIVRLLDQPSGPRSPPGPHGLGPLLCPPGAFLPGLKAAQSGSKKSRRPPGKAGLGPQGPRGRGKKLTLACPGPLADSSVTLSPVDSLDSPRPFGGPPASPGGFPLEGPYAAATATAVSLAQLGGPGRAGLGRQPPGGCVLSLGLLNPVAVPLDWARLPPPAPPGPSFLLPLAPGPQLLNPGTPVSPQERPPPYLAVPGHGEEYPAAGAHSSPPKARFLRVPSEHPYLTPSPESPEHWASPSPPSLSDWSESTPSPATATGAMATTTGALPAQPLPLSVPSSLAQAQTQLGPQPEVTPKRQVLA

[20] = small-molecule microarray binders of probe aEGFR, primary screen, biochemical, biotinylated probe, 635/667 nm fluorescence (AID 1097); details: higher = more signal;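 note: probe is a biotinylated anti-EGFR antibody binding compounds printed on slides; score combines fluorescence near 667 nm and signal to noise of each spot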

Compound	composite z-score [1]	composite z-score [2]	composite z-score [3]	composite z-score [4]	composite z-score [5]	composite z-score [6]	composite z-score [7]	z-score [8]	composite z-score [9]	composite z-score [10]	composite z-score [11]	z-score [12]	z-score [13]	z-score [14]	composite z-score [15]	z-score [16]	composite z-score [17]	composite z-score [18]	composite z-score [19]	composite z-score [20]
Cc1ccc(N2C(=O)c3ccccc3[C@@H](C(=O)NCC(C)C)[C@@H]2c2ccc(CO)cc2)nc1	0.341	-0.751	-0.161	-0.494	-1.07	-0.265	0.346	-0.788 (inactive)	-0.473	-0.0645	0.137	0.229 (inactive)	0.0994 (inactive)	-0.456 (inactive)	2.32	0.409 (inactive)	-0.186	-0.479	-1.03	-0.298
CC(C)C(=C=CC[C@H](O)c1ccccc1OCCO)CCO	0.0409	-0.0204	-0.152	0.161	-0.679	0.319	0.614	0.129 (inactive)	-0.0031	-0.0994	1.35	-0.655 (inactive)	-0.39 (inactive)	-0.236 (inactive)	2.48	-0.105 (inactive)	0.0349	-0.143	-0.131	-0.0915
CCCNC(=O)[C@@]1(C)c2ccccc2C(=O)N(Cc2cc(C(F)(F)F)cc(C(F)(F)F)c2)[C@H]1c1ccc(CO)cc1	0.177	-0.0656	-0.0653	0.108	-0.626	1.68	1.37	0.0565 (inactive)	-0.0368	-0.0645	1.43	0.0841 (inactive)	-0.25 (inactive)	-0.49 (inactive)	2.59	-0.667 (inactive)	-0.119	-0.675	-0.131	-0.137
CC(C)[Si]1(C(C)C)O[C@@H](c2ccccc2)c2cc(-c3ccc(-c4ccc(Cl)c(Cl)c4)o3)nc(CCc3ccccc3)c21	0.662	-0.56	-0.16	-0.641	-0.868	-0.345	-0.314	0.838 (inactive)	-0.363	0.269	0.324	0.149 (inactive)	-2.2 (inactive)	3.08 (inactive)	0.883	-0.823 (inactive)	-0.126	-1.37	-1.78	-0.248
Cc1ccccc1/C=C/C=O	-0.162	-0.623	-0.135	-0.0909	-1.09	-0.628	-0.631	0.258 (inactive)	-0.127	0.0957	-1.47	-1.01 (inactive)	-3.42 (inactive)	-0.402 (inactive)	-0.672	0.35 (inactive)	-0.13	-0.13	-1.63	-0.307
COc1ccc([Si](C)(C)[C@H]2[C@H](CC(=O)N3CCC[C@H]3CO)O[C@@]3(C(=O)N(Cc4cccc(N5CCC5=O)c4)c4ccccc43)[C@@H]2C)cc1	-0.226	0.149	0.0496	1	1.01	0.865	1.32	-4.15 (inactive)	0.774	-0.253	1.55	-0.795 (inactive)	0.289 (inactive)	-0.743 (inactive)	2.6	1.24 (inactive)	0.226	1	1.13	0.133
O=C1OCCC=C[C@H]2OC34C=CCN(CCN5CCOCC5)C(=O)[C@H]3N(CCO)C(=O)[C@@H]4C12 (stereo not given in full)	-0.217	1.12	-0.179	0.127	-0.621	-0.714	0.916	-0.0663 (inactive)	-0.569	-0.489	0.134	-0.698 (inactive)	-0.518 (inactive)	-0.482 (inactive)	-0.114	0.0484 (inactive)	-0.145	0.922	0.439	-0.23
CCOC(=O)C1=CC[C@@H](c2ccccc2)N(S(=O)(=O)c2ccc(C)cc2)[C@H]1c1ccc(C#N)cc1	-0.0221	0.381	0.054	0.359	1.43	1	1.01	-1.59 (inactive)	0.832	-0.161	0.852	-0.624 (inactive)	0.553 (inactive)	1.18 (inactive)	2.73	-0.883 (inactive)	0.0163	-0.232	1.11	0.136
[N-]=[N+]=Nc1ccccc1C[C@]1(C(=O)N2CCCCC2)N=C(c2ccc(OCCCO)cc2)O[C@H]1c1ccccc1N=[N+]=[N-]	0.368	-0.155	0.14	0.771	1.53	1.71	1.01	-1.68 (inactive)	0.991	-0.305	1.56	0.0343 (inactive)	-10.4 (active)	1.51 (inactive)	3.48	-0.204 (inactive)	0.512	0.471	1.05	0.277
C=CCC(OC(C)=O)[C@@H]1[C@@H](N(Cc2cc3ccccc3o2)C(=O)c2cccc3ccccc23)c2cc(OCCCO)ccc2N1C(=O)Cc1ccc(OC)cc1 (stereo not given in full)	-0.295	-0.52	-0.0128	0.0939	0.0751	0.758	0.111	-0.709 (inactive)	-0.0464	-0.109	0.21	-0.0559 (inactive)	-0.28 (inactive)	0.351 (inactive)	1.33	-0.829 (inactive)	-0.0745	0.342	-0.351	-0.0967
